What was measured:
Assay in all cases: DAPPL (digital affinity profiling via proximity ligation, sequencing); 10 mM Tris-HCl pH 7.5, 50 mM NaCl, 1 mM DTT, 4% glycerol, room temperature, 30 min; GST-TFs on glutathione beads, 16-mer random dsDNA library, 0.1% formaldehyde crosslink after washing; high values mean tight binding
FEV = target: T1, FEV (Homo sapiens, UniProt Q99581 1-238); details: protein: recombinant; tags: N-terminal GST; dsDNA, one strand shown
T1 sequence: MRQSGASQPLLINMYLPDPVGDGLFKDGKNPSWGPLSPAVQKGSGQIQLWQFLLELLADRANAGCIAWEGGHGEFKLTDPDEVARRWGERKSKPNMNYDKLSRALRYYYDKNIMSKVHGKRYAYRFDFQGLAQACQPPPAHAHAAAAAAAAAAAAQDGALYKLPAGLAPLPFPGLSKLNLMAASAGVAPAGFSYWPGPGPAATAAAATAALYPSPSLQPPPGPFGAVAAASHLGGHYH
Outline: (§1)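 Human transcription factors fused to GST were expressed in yeast, captured on glutathione beads, given DNA barcodes and pooled with a GST-only negative control. Pools were incubated with 200 nmole of a 16-mer random double-stranded DNA library in Tris/NaCl/DTT/glycerol buffer at room temperature for 30 min. They were then washed, crosslinked with 0.1% formaldehyde, proximity-ligated (BsaI/T4 ligase, 1 h, 37 °C), PCR-amplified and sequenced on an Illumina NextSeq500. Binding signal is each 6-mer's read frequency for a factor divided by its frequency for the GST control.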

ETV5 = ETV5 (Homo sapiens, UniProt P41161 1-510); details: protein: recombinant; tags: N-terminal GST; dsDNA, one strand shown
Chain of ETV5 (P41161 whole entry): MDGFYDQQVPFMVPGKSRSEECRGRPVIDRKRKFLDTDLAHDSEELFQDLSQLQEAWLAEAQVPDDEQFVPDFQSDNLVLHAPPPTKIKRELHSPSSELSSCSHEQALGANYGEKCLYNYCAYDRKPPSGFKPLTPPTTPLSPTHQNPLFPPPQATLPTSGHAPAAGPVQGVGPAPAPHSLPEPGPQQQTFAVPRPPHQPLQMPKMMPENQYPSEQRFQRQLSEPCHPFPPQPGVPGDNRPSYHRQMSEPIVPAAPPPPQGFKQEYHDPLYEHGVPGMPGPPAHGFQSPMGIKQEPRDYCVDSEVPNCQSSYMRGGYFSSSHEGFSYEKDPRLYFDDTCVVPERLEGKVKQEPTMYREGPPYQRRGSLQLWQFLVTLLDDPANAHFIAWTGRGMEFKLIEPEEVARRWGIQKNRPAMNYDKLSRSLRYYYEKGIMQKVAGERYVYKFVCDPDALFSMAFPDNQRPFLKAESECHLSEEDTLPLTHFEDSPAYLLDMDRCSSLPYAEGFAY
Outline: as §1

HSF1 = HSF1 (Homo sapiens, UniProt Q00613 1-529); details: protein: recombinant; tags: N-terminal GST; chain copies: 3; dsDNA, one strand shown
Chain of HSF1 (Q00613 whole entry): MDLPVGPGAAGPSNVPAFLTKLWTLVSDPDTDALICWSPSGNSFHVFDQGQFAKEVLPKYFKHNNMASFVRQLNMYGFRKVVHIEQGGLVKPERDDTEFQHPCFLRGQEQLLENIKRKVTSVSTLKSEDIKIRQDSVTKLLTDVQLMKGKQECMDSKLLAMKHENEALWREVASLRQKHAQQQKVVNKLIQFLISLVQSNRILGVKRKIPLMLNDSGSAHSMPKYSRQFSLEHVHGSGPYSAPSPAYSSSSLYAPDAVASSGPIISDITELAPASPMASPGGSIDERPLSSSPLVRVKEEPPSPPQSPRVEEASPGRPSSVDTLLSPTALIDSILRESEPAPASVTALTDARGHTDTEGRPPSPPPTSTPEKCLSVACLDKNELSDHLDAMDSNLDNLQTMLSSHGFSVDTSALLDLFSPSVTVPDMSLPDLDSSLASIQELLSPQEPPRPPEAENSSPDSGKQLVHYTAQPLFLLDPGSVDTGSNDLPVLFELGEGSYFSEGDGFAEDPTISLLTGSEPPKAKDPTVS
Outline: as §1

SPIC = target: T2, SPIC (Homo sapiens, UniProt Q8N5J4 1-248); details: protein: recombinant; tags: N-terminal GST; dsDNA, one strand shown
T2 sequence: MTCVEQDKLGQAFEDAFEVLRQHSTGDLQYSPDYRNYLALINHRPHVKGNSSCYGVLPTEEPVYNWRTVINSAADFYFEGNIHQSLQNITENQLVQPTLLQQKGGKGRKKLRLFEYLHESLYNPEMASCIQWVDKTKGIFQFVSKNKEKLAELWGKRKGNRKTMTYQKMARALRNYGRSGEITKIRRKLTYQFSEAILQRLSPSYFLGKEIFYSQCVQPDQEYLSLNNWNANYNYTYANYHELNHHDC
Outline: as §1

ELF4 = ELF4 (Homo sapiens, UniProt Q99607 1-663); details: protein: recombinant; tags: N-terminal GST; dsDNA, one strand shown
Chain of ELF4 (Q99607 whole entry): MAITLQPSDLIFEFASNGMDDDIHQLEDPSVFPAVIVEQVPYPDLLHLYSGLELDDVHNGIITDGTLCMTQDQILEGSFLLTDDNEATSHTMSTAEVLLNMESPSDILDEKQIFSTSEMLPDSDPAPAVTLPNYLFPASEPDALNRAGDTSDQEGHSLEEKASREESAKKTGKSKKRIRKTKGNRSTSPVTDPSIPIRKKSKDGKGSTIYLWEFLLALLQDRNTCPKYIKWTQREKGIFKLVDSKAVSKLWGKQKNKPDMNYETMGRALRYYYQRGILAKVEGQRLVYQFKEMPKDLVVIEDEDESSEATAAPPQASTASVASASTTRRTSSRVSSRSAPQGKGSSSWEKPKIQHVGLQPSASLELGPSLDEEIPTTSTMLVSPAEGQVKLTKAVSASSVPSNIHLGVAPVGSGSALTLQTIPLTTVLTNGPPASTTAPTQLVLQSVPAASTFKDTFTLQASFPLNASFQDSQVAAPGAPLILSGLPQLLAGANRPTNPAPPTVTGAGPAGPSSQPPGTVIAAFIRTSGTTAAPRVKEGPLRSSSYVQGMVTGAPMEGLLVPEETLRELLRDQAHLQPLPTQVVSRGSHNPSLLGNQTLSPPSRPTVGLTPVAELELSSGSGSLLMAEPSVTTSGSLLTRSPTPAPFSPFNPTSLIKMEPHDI
Outline: as §1

ELK4 = target: T3, ELK4 (Homo sapiens, UniProt P28324-2 1-405); details: protein: recombinant; tags: N-terminal GST; dsDNA, one strand shown
T3 sequence: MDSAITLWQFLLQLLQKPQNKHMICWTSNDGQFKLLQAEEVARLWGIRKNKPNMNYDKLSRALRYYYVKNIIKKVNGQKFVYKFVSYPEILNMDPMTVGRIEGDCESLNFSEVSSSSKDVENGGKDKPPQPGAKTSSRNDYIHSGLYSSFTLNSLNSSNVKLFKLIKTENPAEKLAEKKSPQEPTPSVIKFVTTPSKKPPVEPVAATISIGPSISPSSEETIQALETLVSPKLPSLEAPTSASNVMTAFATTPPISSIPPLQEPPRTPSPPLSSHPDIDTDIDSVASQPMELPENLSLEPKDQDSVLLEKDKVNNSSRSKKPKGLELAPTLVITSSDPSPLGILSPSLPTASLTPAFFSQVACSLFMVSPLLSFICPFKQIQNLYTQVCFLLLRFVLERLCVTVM
Outline: as §1

ETV2 = target: T4, ETV2 (Homo sapiens, UniProt O00321 1-342); details: protein: recombinant; tags: N-terminal GST; dsDNA, one strand shown
T4 sequence: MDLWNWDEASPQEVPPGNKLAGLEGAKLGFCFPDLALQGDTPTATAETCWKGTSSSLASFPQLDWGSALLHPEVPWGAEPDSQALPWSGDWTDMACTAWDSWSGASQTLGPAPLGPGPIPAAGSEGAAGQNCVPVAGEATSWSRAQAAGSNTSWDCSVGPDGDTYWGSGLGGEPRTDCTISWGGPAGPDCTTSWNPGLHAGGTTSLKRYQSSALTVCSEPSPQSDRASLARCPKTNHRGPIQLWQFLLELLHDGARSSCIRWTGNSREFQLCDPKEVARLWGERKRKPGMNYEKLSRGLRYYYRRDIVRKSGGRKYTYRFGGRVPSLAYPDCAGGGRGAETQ
Outline: as §1

ELF3 = target: T5, ELF3 (Homo sapiens, UniProt P78545 1-371); details: protein: recombinant; tags: N-terminal GST; dsDNA, one strand shown
T5 sequence: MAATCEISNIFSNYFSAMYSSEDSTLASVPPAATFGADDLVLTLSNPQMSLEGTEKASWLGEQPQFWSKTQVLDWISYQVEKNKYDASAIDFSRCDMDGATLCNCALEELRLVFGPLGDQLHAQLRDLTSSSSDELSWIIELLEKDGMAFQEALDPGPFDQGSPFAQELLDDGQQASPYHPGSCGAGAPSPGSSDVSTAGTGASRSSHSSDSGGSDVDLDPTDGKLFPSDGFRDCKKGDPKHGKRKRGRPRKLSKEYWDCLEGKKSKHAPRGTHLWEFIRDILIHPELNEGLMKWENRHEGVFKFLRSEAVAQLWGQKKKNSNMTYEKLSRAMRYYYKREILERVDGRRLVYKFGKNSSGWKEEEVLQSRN
Outline: as §1

CRX = CRX (Homo sapiens, UniProt O43186 1-299); details: protein: recombinant; tags: N-terminal GST; dsDNA, one strand shown
Chain of CRX (O43186 whole entry): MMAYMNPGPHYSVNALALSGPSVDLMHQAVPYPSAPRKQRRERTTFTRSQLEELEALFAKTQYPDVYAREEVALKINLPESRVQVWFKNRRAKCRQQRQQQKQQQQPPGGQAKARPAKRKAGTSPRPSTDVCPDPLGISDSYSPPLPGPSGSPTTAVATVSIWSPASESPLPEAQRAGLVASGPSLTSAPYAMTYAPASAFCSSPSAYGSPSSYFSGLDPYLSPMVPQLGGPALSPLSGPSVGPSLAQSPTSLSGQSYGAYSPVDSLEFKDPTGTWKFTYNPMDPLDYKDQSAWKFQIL
Outline: as §1

ETV1 = ETV1 (Homo sapiens, UniProt P50549 1-477); details: protein: recombinant; tags: N-terminal GST; dsDNA, one strand shown
Chain of ETV1 (P50549 whole entry): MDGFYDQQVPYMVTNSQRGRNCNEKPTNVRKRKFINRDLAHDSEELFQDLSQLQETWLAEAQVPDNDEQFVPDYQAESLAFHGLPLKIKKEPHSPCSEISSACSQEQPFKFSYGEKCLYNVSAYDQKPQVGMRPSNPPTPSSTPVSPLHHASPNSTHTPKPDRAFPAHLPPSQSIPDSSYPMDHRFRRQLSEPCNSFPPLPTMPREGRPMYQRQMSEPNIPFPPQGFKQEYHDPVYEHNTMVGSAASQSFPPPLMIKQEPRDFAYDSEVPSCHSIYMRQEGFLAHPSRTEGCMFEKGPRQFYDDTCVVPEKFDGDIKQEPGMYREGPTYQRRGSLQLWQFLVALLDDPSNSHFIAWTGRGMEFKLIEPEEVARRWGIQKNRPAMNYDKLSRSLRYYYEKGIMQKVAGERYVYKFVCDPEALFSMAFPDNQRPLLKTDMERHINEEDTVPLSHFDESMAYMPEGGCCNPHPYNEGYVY
Outline: as §1

ERF = target: T6, ERF (Homo sapiens, UniProt P50548 1-548); details: protein: recombinant; tags: N-terminal GST; dsDNA, one strand shown
T6 sequence: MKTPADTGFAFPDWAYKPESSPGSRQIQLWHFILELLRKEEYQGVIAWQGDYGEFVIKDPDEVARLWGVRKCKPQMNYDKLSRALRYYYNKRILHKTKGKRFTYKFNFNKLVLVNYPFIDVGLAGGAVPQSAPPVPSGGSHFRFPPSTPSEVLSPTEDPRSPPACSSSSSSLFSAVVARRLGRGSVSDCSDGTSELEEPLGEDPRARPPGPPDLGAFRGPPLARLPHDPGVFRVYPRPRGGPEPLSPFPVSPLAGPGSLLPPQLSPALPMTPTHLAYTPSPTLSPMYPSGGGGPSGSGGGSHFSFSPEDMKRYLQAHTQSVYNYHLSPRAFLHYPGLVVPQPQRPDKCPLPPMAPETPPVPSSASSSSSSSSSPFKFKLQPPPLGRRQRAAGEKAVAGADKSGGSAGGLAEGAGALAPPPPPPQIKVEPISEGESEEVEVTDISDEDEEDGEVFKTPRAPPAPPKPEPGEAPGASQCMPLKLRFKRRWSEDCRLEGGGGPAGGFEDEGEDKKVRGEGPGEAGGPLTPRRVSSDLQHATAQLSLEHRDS
Outline: as §1

ETV3L = target: T7, ETV3L (Homo sapiens, UniProt Q6ZN32 1-361); details: protein: recombinant; tags: N-terminal GST; dsDNA, one strand shown
T7 sequence: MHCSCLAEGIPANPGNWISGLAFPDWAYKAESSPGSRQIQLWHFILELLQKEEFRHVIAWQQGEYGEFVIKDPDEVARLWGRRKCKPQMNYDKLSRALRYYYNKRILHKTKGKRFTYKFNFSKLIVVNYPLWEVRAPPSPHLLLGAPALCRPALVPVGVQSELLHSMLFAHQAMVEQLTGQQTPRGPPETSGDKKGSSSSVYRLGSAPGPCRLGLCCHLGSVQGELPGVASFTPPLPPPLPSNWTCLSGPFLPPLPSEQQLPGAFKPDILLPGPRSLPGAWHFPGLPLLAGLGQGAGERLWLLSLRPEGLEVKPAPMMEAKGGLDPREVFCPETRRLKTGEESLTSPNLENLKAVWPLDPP
Outline: as §1

ETS2 = target: T8, ETS2 (Homo sapiens, UniProt P15036 1-469); details: protein: recombinant; tags: N-terminal GST; dsDNA, one strand shown
T8 sequence: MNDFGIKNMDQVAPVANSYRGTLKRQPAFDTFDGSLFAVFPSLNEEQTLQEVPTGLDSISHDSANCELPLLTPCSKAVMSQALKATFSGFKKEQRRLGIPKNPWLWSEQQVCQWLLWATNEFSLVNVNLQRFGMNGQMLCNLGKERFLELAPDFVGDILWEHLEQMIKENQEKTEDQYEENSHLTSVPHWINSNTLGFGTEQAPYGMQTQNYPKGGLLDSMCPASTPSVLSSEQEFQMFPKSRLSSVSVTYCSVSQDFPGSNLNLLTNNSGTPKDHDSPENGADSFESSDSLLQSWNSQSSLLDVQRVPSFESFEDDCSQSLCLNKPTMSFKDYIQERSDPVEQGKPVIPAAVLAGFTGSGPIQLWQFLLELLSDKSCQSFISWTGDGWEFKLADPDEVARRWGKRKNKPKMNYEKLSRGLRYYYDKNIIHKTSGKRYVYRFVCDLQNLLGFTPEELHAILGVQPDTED
Outline: as §1

SPDEF = target: T9, SPDEF (Homo sapiens, UniProt O95238 1-335); details: protein: recombinant; tags: N-terminal GST; dsDNA, one strand shown
T9 sequence: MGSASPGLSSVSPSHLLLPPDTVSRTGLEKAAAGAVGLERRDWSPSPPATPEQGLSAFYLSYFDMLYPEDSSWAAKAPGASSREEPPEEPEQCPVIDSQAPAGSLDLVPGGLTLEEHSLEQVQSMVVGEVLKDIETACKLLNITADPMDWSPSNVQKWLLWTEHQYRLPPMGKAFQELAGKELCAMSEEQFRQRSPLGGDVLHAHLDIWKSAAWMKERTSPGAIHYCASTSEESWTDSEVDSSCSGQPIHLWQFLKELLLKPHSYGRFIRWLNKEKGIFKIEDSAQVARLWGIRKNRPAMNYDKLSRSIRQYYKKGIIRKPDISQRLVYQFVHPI
Outline: as §1

ETV7 = target: T10, ETV7 (Homo sapiens, UniProt Q9Y603 1-341); details: protein: recombinant; tags: N-terminal GST; dsDNA, one strand shown
T10 sequence: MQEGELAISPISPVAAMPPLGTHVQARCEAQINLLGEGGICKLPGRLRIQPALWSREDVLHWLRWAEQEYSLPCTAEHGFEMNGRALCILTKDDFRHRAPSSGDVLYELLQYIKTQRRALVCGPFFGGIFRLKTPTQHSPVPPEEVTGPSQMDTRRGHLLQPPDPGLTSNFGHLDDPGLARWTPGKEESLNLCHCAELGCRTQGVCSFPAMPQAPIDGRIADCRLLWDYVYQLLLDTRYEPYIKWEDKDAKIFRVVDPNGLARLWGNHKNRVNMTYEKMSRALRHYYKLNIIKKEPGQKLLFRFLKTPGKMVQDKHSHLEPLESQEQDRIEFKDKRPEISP
Outline: as §1

ELF5 = target: T11, ELF5 (Homo sapiens, UniProt Q9UKW6-2 1-255); details: protein: recombinant; tags: N-terminal GST; dsDNA, one strand shown
T11 sequence: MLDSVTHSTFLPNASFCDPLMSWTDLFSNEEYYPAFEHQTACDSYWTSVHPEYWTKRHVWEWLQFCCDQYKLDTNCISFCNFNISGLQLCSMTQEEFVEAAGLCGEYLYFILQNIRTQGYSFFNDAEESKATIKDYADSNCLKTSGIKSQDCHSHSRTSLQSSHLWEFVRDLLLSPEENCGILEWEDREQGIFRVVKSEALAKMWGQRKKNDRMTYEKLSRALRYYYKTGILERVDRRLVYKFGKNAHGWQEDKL
Outline: as §1

ETV3 = target: T12, ETV3 (Homo sapiens, UniProt P41162-2 1-143); details: protein: recombinant; tags: N-terminal GST; dsDNA, one strand shown
T12 sequence: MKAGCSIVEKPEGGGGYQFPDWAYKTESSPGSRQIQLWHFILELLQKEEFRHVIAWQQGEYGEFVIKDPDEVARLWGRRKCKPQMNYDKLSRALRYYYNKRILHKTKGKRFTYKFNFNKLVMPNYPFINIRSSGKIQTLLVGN
Outline: as §1

ETV6 = ETV6 (Homo sapiens, UniProt P41212 1-452); details: protein: recombinant; tags: N-terminal GST; dsDNA, one strand shown
Chain of ETV6 (P41212 whole entry): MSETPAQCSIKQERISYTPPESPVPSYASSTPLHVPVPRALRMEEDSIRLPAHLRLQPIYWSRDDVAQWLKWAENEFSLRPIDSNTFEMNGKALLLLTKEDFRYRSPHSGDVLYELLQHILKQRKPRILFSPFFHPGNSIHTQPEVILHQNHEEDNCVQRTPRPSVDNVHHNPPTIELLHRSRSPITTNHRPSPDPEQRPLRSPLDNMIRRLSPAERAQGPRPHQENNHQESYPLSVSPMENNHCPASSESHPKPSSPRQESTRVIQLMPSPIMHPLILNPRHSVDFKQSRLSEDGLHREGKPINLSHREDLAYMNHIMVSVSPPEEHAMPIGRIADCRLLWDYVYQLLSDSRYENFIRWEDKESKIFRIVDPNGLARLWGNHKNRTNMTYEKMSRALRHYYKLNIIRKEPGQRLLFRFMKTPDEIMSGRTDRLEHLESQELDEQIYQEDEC
Outline: as §1

## AACTAA
FEV
  binding signal: 1.35 fold enrichment (6-mer frequency, TF over GST control)
ETV5
  binding signal: 1.39 fold enrichment (6-mer frequency, TF over GST control)
HSF1
  binding signal: 1.44 fold enrichment (6-mer frequency, TF over GST control)
SPIC
  binding signal: 1.3 fold enrichment (6-mer frequency, TF over GST control)
ELF4
  binding signal: 1.45 fold enrichment (6-mer frequency, TF over GST control)
ELK4
  binding signal: 1.3 fold enrichment (6-mer frequency, TF over GST control)
ETV2
  binding signal: 1.24 fold enrichment (6-mer frequency, TF over GST control)
ELF3
  binding signal: 1.3 fold enrichment (6-mer frequency, TF over GST control)
CRX
  binding signal: 1.84 fold enrichment (6-mer frequency, TF over GST control)
ETV1
  binding signal: 1.39 fold enrichment (6-mer frequency, TF over GST control)
ERF
  binding signal: 1.36 fold enrichment (6-mer frequency, TF over GST control)
ETV3L
  binding signal: 1.25 fold enrichment (6-mer frequency, TF over GST control)
ETS2
  binding signal: 1.4 fold enrichment (6-mer frequency, TF over GST control)
SPDEF
  binding signal: 1.31 fold enrichment (6-mer frequency, TF over GST control)
ETV7
  binding signal: 1.33 fold enrichment (6-mer frequency, TF over GST control)
ELF5
  binding signal: 1.38 fold enrichment (6-mer frequency, TF over GST control)
ETV3
  binding signal: 1.29 fold enrichment (6-mer frequency, TF over GST control)
ETV6
  binding signal: 1.42 fold enrichment (6-mer frequency, TF over GST control)
